Where “and” joins values, the source holds several entries; their conditions need not be identical. Equal values may be shown once. Inconclusive results are not listed. Where a call stands in place of a potency, no number is given. Where a structure was tested more than once in an assay, its records may differ in their call. Calls of active or inactive are those of the source. Unless noted, the call rests on the fitted dose curve; in most records, active means well fitted cell-killing curve with a large enough effect in the repeat runs (not every such curve was filed as active); inconclusive means weak or mixed curves, or effect the other way; inactive means no such curve, though single readings can be large or run the other way.
Tested on: not listed separately
Assay: qHTS assay to identify small molecule antagonists of the estrogen related receptor signaling pathway with the pleiotropic PPARgamma coactivator (PGC) from Tox21 10K library - cell viability counter screen (AID 1224840); further: nearly all actives have a fitted effect of over 40% in size; further: potency means the concentration at half of the fitted maximal effect
Details: PGC/ERR reporter cells viability, CellTiter-Fluor, 17.5 h; series mostly up to 92.4 µM; viability change, negative = cytotoxic: at the top concentration
Method in brief: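 Following seeding of 2,000 PGC/ERR cells/well and 6 hours' incubation, test compounds were delivered in DMSO. The plates then sat 17.5 hours at 37 C before a fluorogenic live-cell protease reagent (CellTiter-Fluor) was read after 30 min.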

| SMILES | Potency | viability change, negative = cytotoxic |
| --- | --- | --- |
| CCCN(CCC)c1c([N+](=O)[O-])cc(C(F)(F)F)cc1[N+](=O)[O-] | inactive |  |
| COC(=O)NC(=S)Nc1ccccc1NC(=S)NC(=O)OC | inactive |  |
| CCC(C)(CC)c1cc(NC(=O)c2c(OC)cccc2OC)on1 | inactive |  |
| CN(C)[C@@H]1C(=O)C(C(N)=O)=C(O)[C@@]2(O)C(=O)C3=C(O)c4c(O)cccc4[C@@](C)(O)[C@H]3C[C@@H]12 | inactive |  |
| CCN(CC)CCO | inactive |  |
| CC1OC(C)OC(C)O1 (stereo not drawn) | inactive |  |
| COc1ccc2c3c1O[C@H]1[C@@H](O)C=C[C@H]4[C@@H](C2)N(C)CC[C@@]341 | 42.6 µM (active) and inactive |  |
| CC(Oc1ccc(Cl)cc1Cl)C(=O)O (stereo not drawn) | inactive |  |
| Nc1c(Cl)c(Cl)nc(C(=O)O)c1Cl | inactive |  |
| O=C(O)c1ccccn1 | inactive |  |
| CCCCN(CC)C(=O)SCCC | inactive |  |
| CCNc1nc(NC(C)(C)C)nc(SC)n1 |  | -5.56% (inactive) |
| Cc1ccc(N)cc1N | inactive |  |
| NCCc1ccc(O)cc1 | inactive |  |
| CCCCN(CCCC)SN(C)C(=O)Oc1cccc2c1OC(C)(C)C2 | inactive |  |
| CCN(CC)c1ccccc1 | inactive |  |
| O=c1ccc(=O)[nH][nH]1 | inactive |  |
| CCOC(=O)c1ccccc1C(=O)OCC | inactive |  |
| COC(=O)c1ccccc1C(=O)OC | inactive |  |

| SMILES | Potency | viability change, negative = cytotoxic |
| --- | --- | --- |
| CN1C(=O)CN=C(c2ccccc2)c2cc(Cl)ccc21 | inactive |  |
| COC(=O)c1ccccc1N | inactive |  |
| [N-]=[N+]=[N-] | inactive |  |
| C=CCO | inactive |  |
| O=S(=O)(c1ccc(Cl)cc1)c1cc(Cl)c(Cl)cc1Cl | inactive |  |
| CCC[N+](=O)[O-] | 37.9 µM (active) and inactive |  |
| CCCC1COC(Cn2cncn2)(c2ccc(Cl)cc2Cl)O1 (stereo not drawn) | 61.1 µM (active) |  |
| CCCCCOC(=O)c1ccccc1C(=O)OCCCCC | inactive |  |
| C=C(C)CCl | inactive |  |
| C1CN2CCN1CC2 | inactive |  |
| CCOP(=S)(OCC)Oc1cnc2ccccc2n1 | inactive |  |
| Cc1ccc([N+](=O)[O-])cc1C | inactive |  |
| CC(C)=C[C@@H]1[C@@H](C(=O)OCc2coc(Cc3ccccc3)c2)C1(C)C | inactive |  |
| C[C@]12CC[C@H]3[C@@H](CC[C@@]45O[C@@H]4C(O)=C(C#N)C[C@]35C)[C@@H]1CC[C@@H]2O | inactive |  |
| c1ccc(OP(Oc2ccccc2)Oc2ccccc2)cc1 | inactive |  |
| O=C1CCCN1 | inactive |  |
| c1ccc2c(c1)oc1ccccc12 | inactive |  |
| Cc1cccc([N+](=O)[O-])c1 | inactive |  |

Tested on: not listed separately
Assay: qHTS assay to identify small molecule antagonists of the estrogen related receptor signaling pathway with the pleiotropic PPARgamma coactivator (PGC) from Tox21 10K library (AID 1224841; call rule not given here; further: actives are mostly falling curves and most rising ones were filed inactive; nearly all actives have a fitted effect of over 50% in size; further: potency means the concentration at half of the fitted maximal effect)
Details: PGC/ERR reporter cell line, ONE-Glo luciferase, 18 h; series mostly up to 92.4 µM; activity, negative = inhibition: at the top concentration
Method in brief: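 qHTS antagonist format: PGC/ERR cells, 2k/well, compound in DMSO by pin transfer after 6 h attachment, 18 h treatment at 37 C, One-Glo luminescence read at 30 min.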

| SMILES | Potency | activity, negative = inhibition |
| --- | --- | --- |
| CCC(C)(CC)c1cc(NC(=O)c2c(OC)cccc2OC)on1 | 30.7 µM (active) and inactive |  |
| CC1OC(C)OC(C)O1 (stereo not drawn) | inactive |  |
| COc1ccc2c3c1O[C@H]1[C@@H](O)C=C[C@H]4[C@@H](C2)N(C)CC[C@@]341 | 23.9 µM (active) and inactive |  |
| Cc1ccc(N)cc1N | inactive |  |
| O=c1ccc(=O)[nH][nH]1 | inactive |  |
| CCOC(=O)c1ccccc1C(=O)OCC |  | 9.9% (inactive) |
| COC(=O)c1ccccc1C(=O)OC | 38.8 µM (active) and inactive |  |
| CN1C(=O)CN=C(c2ccccc2)c2cc(Cl)ccc21 | inactive |  |
| COC(=O)c1ccccc1N | inactive |  |
| Cc1cccc([N+](=O)[O-])c1 | inactive |  |

Tested on: not listed separately
Assay: qHTS assay to identify small molecule agonists of the estrogen related receptor signaling pathway with the pleiotropic PPARgamma coactivator (PGC) from Tox21 10K library (AID 1224842; active means well fitted activation curve with a large enough effect in the repeat runs; further: nearly all actives have a fitted effect of over 15% in size)
Details: PGC/ERR reporter cell line, luciferase ONE-Glo, 18 h; series mostly up to 92.4 µM; activation: at the top concentration
Method in brief: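 PGC/ERR reporter cell line, 2,000 cells per well, incubated 6 h at 37 C before 23 nL compound in DMSO was added. After 18 h at 37 C, One-Glo luminescence read following 30 min at room temperature.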

| SMILES | outcome | activation |
| --- | --- | --- |
| CCC(C)(CC)c1cc(NC(=O)c2c(OC)cccc2OC)on1 | inactive |  |
| CC1OC(C)OC(C)O1 (stereo not drawn) | inactive |  |
| COc1ccc2c3c1O[C@H]1[C@@H](O)C=C[C@H]4[C@@H](C2)N(C)CC[C@@]341 | inactive |  |
| Cc1ccc(N)cc1N |  | 5.95% (inactive) |
| O=c1ccc(=O)[nH][nH]1 | inactive |  |
| CCOC(=O)c1ccccc1C(=O)OCC | inactive |  |
| COC(=O)c1ccccc1C(=O)OC |  | -8.6% (inactive) |
| COC(=O)c1ccccc1N | inactive |  |

Target: Thyrotropin receptor (Homo sapiens) (UniProt P16473)
Assay: qHTS assay to identify small molecule agonists of the thyroid stimulating hormone receptor (TSHR) signaling pathway (AID 1224843; calls by dose curve; further: nearly all actives have a fitted effect of over 45% in size; further: potency means the concentration at half of the fitted maximal effect)
Details: TSHR-HEK293 cells, cAMP HTRF, agonist mode, 30 min; series mostly up to 92.4 µM; activation: at the top concentration
Method in brief: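 Steps: seed 800 TSHR-HEK293 cells per well; add test compound and hold 30 min at ambient temperature; dispense cAMP-d2 then anti-cAMP cryptate; incubate 1 h at ambient; measure fluorescence intensity.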

Chain of Thyrotropin receptor (Homo sapiens) (P16473 whole entry, looked up): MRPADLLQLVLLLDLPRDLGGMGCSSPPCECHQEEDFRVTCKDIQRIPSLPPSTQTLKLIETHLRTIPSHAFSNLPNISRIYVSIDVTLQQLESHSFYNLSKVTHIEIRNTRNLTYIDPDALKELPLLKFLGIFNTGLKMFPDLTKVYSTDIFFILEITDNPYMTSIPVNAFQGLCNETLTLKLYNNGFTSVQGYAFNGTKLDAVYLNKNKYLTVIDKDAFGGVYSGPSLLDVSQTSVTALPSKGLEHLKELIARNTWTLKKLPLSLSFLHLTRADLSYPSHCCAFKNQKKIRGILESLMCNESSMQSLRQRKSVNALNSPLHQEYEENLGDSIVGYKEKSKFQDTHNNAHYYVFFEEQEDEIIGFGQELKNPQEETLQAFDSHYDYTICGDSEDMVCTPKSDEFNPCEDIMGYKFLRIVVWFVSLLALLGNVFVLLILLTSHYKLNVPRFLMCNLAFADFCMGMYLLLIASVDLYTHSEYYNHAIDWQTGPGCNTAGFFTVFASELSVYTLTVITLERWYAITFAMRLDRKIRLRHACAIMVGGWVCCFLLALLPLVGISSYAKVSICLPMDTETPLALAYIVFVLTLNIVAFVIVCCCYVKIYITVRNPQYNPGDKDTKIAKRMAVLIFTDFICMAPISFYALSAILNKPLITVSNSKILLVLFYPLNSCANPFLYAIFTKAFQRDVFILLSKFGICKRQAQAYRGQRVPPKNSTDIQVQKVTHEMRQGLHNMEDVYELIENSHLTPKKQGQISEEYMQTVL

| SMILES | Potency | activation |
| --- | --- | --- |
| CCCN(CCC)c1c([N+](=O)[O-])cc(C(F)(F)F)cc1[N+](=O)[O-] | 10.8 µM (active) and 12.2 µM (active) |  |
| COC(=O)NC(=S)Nc1ccccc1NC(=S)NC(=O)OC | inactive |  |
| CN(C)[C@@H]1C(=O)C(C(N)=O)=C(O)[C@@]2(O)C(=O)C3=C(O)c4c(O)cccc4[C@@](C)(O)[C@H]3C[C@@H]12 | inactive |  |
| CCN(CC)CCO | inactive |  |
| COc1ccc2c3c1O[C@H]1[C@@H](O)C=C[C@H]4[C@@H](C2)N(C)CC[C@@]341 | inactive |  |
| CC(Oc1ccc(Cl)cc1Cl)C(=O)O (stereo not drawn) | inactive |  |
| Nc1c(Cl)c(Cl)nc(C(=O)O)c1Cl | inactive |  |
| CCCCN(CC)C(=O)SCCC | inactive |  |
| CCNc1nc(NC(C)(C)C)nc(SC)n1 | inactive |  |
| NCCc1ccc(O)cc1 | inactive |  |
| CCCCN(CCCC)SN(C)C(=O)Oc1cccc2c1OC(C)(C)C2 |  | -28.4% (inactive) |
| O=c1ccc(=O)[nH][nH]1 | inactive |  |
| COC(=O)c1ccccc1C(=O)OC | inactive |  |
| CN1C(=O)CN=C(c2ccccc2)c2cc(Cl)ccc21 | inactive |  |
| COC(=O)c1ccccc1N | inactive |  |
| [N-]=[N+]=[N-] | inactive |  |
| C=CCO | inactive |  |
| CCC[N+](=O)[O-] |  | 1.95% (inactive) |
| CCCC1COC(Cn2cncn2)(c2ccc(Cl)cc2Cl)O1 (stereo not drawn) | inactive |  |
| C1CN2CCN1CC2 | inactive |  |
| CCOP(=S)(OCC)Oc1cnc2ccccc2n1 | inactive |  |
| Cc1ccc([N+](=O)[O-])cc1C | inactive |  |
| CC(C)=C[C@@H]1[C@@H](C(=O)OCc2coc(Cc3ccccc3)c2)C1(C)C |  | -10.6% [at 42.5 µM] (inactive) |
| C[C@]12CC[C@H]3[C@@H](CC[C@@]45O[C@@H]4C(O)=C(C#N)C[C@]35C)[C@@H]1CC[C@@H]2O |  | -2.99% [at 42.5 µM] (inactive) |
| c1ccc(OP(Oc2ccccc2)Oc2ccccc2)cc1 | inactive |  |
| O=C1CCCN1 | inactive |  |
| c1ccc2c(c1)oc1ccccc12 | inactive |  |
| Cc1cccc([N+](=O)[O-])c1 | inactive |  |

Reference: PubChem BioAssay (Tox21)
